Source: PubChem
Only a sample is shown.
aSyn UTR act: Activators via SNCA 5'UTR binding, MLPCN; alpha-synuclein 5'UTR reporter, activators screen; activity score, % (tested at 7.5 µM), hits read low; 300,000 tested, 7.1% active; AID 1814; in the data active means activity score below about -60%
Hits are given with their value; - = inactive.

SMILES	aSyn UTR act
O=C(N/N=C/c1cccc(OC(=O)c2ccco2)c1)c1ccc(F)cc1	-104
O=C(Cc1nc2ccccc2[nH]1)c1ccc(Cl)cc1	-79.6
Cc1ccc(/C=N/N2CCN(Cc3ccccc3)CC2)s1	-83
COc1cc(OC)cc(C(=O)NCCOc2ccccc2)c1	-121
CC(C)C(=O)Nc1ccc(NC(=O)c2ccccc2Cl)nc1	-115.0
Cc1ccc(O)c(NC(=O)c2cc(-c3ccccc3)on2)c1	-254
Cn1cnnc1SCC(=O)Nc1ccc2nc(SCc3ccccc3)sc2c1	-142.1
COC(=O)C1=C(Nc2ccccc2NC(=O)c2ccccc2C(=O)O)CSC1	-167
COc1ccccc1N1CCN(Cc2cc(Br)c(O)c3ncccc23)CC1	-
O=C(NCCSc1ccccc1)c1ccccc1F	-76.2
COc1ccc(S(=O)(=O)N2c3cc(Cl)ccc3Oc3nc4ccccc4nc32)cc1	-
O=C(Nc1ccccc1F)c1ccc2snnc2c1	-77
O=C(NCCc1c[nH]c2ccccc12)c1ccc(Cl)cc1	-221
C/C(=N\NC(=O)c1ccn(C)n1)c1ccc(NC(=O)c2cccc(F)c2)cc1	-85.7
COc1ccc(-c2cc(C(=O)Nc3cc(C)on3)no2)cc1	-71
C/C(=N\Nc1nc(N)cc(Cl)n1)c1ccc(F)cc1	-71
N#CCC(=O)N/N=C/c1ccc(OCc2ccccc2)cc1	-66
O=C(N/N=C/c1ccc2cccnc2c1)c1nc2ccccc2c(=O)[nH]1	-83
Cc1cc(C)nc(SCc2ccc(C(=O)N/N=C/c3cccc(O)c3O)cc2)n1	-
CCc1cc(CNC(=O)c2cc(COc3ccc(C)nc3)on2)on1	-73
O=C(N/N=C/c1c[nH]c2ccc(Br)cc12)c1ccccn1	-63
O=C(Nc1nc2ccccc2s1)c1ccc([N+](=O)[O-])o1	-173
O=[N+]([O-])c1ccc(-n2cc(-c3ccccc3)nn2)cc1	-80
O=c1nc(/C=C/c2cc([N+](=O)[O-])ccc2Cl)cc(C(F)(F)F)[nH]1	-67
CC(=O)[C@@]1(O)C(C)CC2C3C=C(C)C4=Cc5c(cnn5-c5ccccc5)C[C@]4(C)C3C(O)C[C@@]21C (some centres not stated)	-
SMILES	aSyn UTR act
O=C(Nc1n[nH]c(=S)s1)c1ccc2ccccc2c1	-115.2
COc1ccc(Nc2nc(-c3ccc(OC)cc3)cs2)cc1	-105.9
Cc1ccc(N=Nc2ccc(O)c3ncccc23)cc1	-
COc1ccccc1N1CCN(/N=C/C(Cl)=C/c2ccccc2)CC1	-159
Cc1c(/C=C/C(=O)c2ccc(O)cc2)cnn1C	-146
O=c1[nH]c2ccc(NCc3ccc(OCc4ccccc4Cl)cc3)cc2[nH]1	-79.6
N#Cc1cnn2c1nc(N1CCCCC1)c1ccccc12	-
O=c1oc(/C=C/c2ccccc2)nc2sc3c(c12)CCC3	-212
CN(c1ccccc1)c1ccc(/C=N/N2CCOCC2)cc1	-156
Cc1c(Cl)c(C(=O)NNC(=S)Nc2ccc(F)cc2)nn1C	-70.3
Cc1ccc(-c2csc(NC(=O)c3ccc(-c4ccccc4)cc3)n2)o1	-122.1
Cc1ccc(C(=O)Nc2nnn(C)n2)cc1	-76
Cc1ccc(NC(=O)CSc2nc3ccccc3c3nc4ccccc4n23)cc1	-
COC(=O)c1ccc(/C=N/Nc2nc(C)c(C)s2)cc1	-188
Cc1ccc(CSc2nc3ccncc3[nH]2)cc1	-
CC(=O)N1N=C(c2ccc(C)cc2)OC1c1ccc(C)cc1 (configuration not stated)	-129.0
Cc1nn(-c2ccccc2)c(Cl)c1/C=N\NC(=O)c1cnccn1	-106
Cc1ccc(C(C)C)c(OCc2ccc(C(=O)N/N=C/c3cccc(O)c3O)cc2)c1	-
COc1cc(/C=C/c2cc[n+](C)cc2)ccc1OCC(=O)Nc1ccccc1	-76.4
Cc1ccccc1-c1cc2nc(C)c(C)c(=O)n2[nH]1	-101
COc1ccc2c(c1)NC(=O)CC(c1ccccc1)=N2	-72
Cc1ccc(O)c(NC(=O)c2cc([N+](=O)[O-])ccc2Cl)c1	-62.0
OCCCCCN=c1cc(-c2ccccc2)oc2ccc(Cl)cc12	-747
O=C(Nc1cc2ccccc2oc1=O)c1ccccc1	-
Cc1cc(NC(=O)C(C)C)n(-c2nc3ccccc3s2)n1	-78
SMILES	aSyn UTR act
COC(=O)CSc1nc2cc(C)cc(C)c2cc1C#N	-180
Cc1[nH]c2ccccc2c1/C=N/Nc1cccc(C(=O)O)c1	-101.2
O=C(CSc1nnc(NC(=O)c2ccccc2Cl)s1)Nc1ccc2c(c1)oc1ccccc12	-144
O=C(NC1CCCCCCC1)c1cccc(Cl)c1	-166
O=c1/c(=C/c2ccccn2)sc2nc3ccccc3n12	-174
COC(=O)c1ccc(NC(=O)C(=O)N2CCCC2)cc1	-147.6
CCOC(=O)/C(C#N)=C/C=C1/C=CC=CN1C	-63
Cn1ncc2c(Nc3ccc4ccccc4c3)ncnc21	-164
COc1ccc2nc(N(CCN(C)C)C(=O)c3ccc4c(c3)OCCO4)sc2c1	-72
Cc1ccc(-c2csc(NC(=O)C[n+]3cc(-c4ccccc4)n4c3CCC4)n2)cc1	-117
Cc1ccc(C(=O)N/N=C/C2=Cc3ccccc3OC2C)cc1 (configuration not stated)	-71
C=CCc1ccc(OC(=O)NC2CCCCC2)c(OC)c1	-106.2
O=[N+]([O-])c1ccc(O)c(/C=N/Nc2ncnc3c2cnn3-c2ccccc2)c1	-
Cn1c(-c2ccccc2)cnc1SCc1nc2ccccc2c(=O)[nH]1	-62
O=C(Nc1cccc(O)c1)c1noc2c1CCCCC2	-
Cc1ccc(N/C=C/C(=O)c2ccc(C)cc2)cc1	-241
O=C1OC(c2ccc(Cl)cc2)/C(=C(/O)c2ccccc2)C1=O (configuration not stated)	-67
Cc1ccc(N=C2C(=S)N(c3ccc(C)cc3)C(=N)N2/N=C/c2ccc(Cl)cc2)cc1	-156
Cc1ccc2c3c(cccc13)-c1ccccc1C2=O	-110.6
Cc1cc(NC(=O)COc2ccc(C)c(C)c2)no1	-62
COc1ccc(-n2ncc3c(NCc4ccco4)ncnc32)cc1	-162
CCCCC1(C)Nc2ccccc2-c2nc3ccccc3n21 (configuration not stated)	-146
NNc1nc2c(F)cc(F)cc2s1	-164
O=C(Nc1nccs1)c1sc2cc(Cl)ccc2c1Cl	-115.2
CS(=O)(=O)c1ccccc1C(=O)Nc1ccc(-c2nc3ccccc3o2)cc1	-185
SMILES	aSyn UTR act
O=C(c1ccc(Cl)cc1)c1cnc(Nc2ccccc2Cl)s1	-156
Cc1c(/C=C/C(=O)c2ccccc2)cnn1C	-123
Cc1ccc(C(=O)NCC(=O)NC23CC4CC(CC(C4)C2)C3)cc1	-76
O=C(Cc1noc2ccccc12)Nc1ccc(Cl)cc1	-69
Cc1ccc2nsnc2c1NC(=S)NC(=O)c1ccco1	-94
Cc1c(CC(=O)N[C@H](C(=O)O)C(C)C)c(=O)oc2cc3c(cc12)CCC(C)(C)O3	-109.6
CCN(CC)CCn1c(=N)n(CCOc2ccccc2)c2ccccc21	-93.1
Cc1cccc2sc(N(CCN(C)C)C(=O)c3cc(Cl)sc3Cl)nc12	-85
COc1ccc(Br)c(-c2nnc(CS(=O)(=O)c3ccccc3)o2)c1	-85.0
Cc1csc(NC(=O)c2ccc(S(C)(=O)=O)cc2)n1	-91
COc1cc2ccccc2cc1C(=O)Nc1ccc(Cc2ccncc2)cc1	-128.9
Nc1nnn(CC(=O)N/N=C/C=C/c2ccccc2)n1	-87
CCOC(=O)C1CCN(C(=O)CNC(=O)c2nn(-c3ccc(OC)c(Cl)c3)c(=O)c3ccccc23)CC1	-70.1
O=C(NCc1ccccc1)C(=O)Nc1cccc(C(=O)O)c1	-
COc1ccc(/C=N/Nc2cc(C)nc3c(C)cccc23)cc1	-81.2
Cc1ccc(Nc2nc(NCc3ccco3)c3ccccc3n2)cc1	-138.9
CC1(C)Cc2c(c(N3CCOCC3)nc3snc(N)c23)CO1	-169.3
CS(=O)(=O)c1ccc2nc(NC(=O)Nc3ccccc3F)sc2c1	-109
CCOc1ccccc1C1C2=C(COC2=O)Nc2cc3c(cc21)OCO3 (configuration not stated)	-
CCc1nc2ccc(C(=O)NCCc3ccco3)cc2nc1CC	-63.0
